# CYP2C9 act: increases human cytochrome P450 2C9 activity. 1.4% of 96,000 active. activation factor at 5 µM. AID 1024. P11712. recombinant CYP2C9, luciferin-H conversion, luminescence; active compounds read high; factor 1 = untreated enzyme, 0 = blocked;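 active means activation factor of 2 or more for CYP2C9 at a 5 µM dose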;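 further: 0 = sulfaphenazole-blocked wells and 1 = vehicle-only wells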
# CYP2C19 inh: inhibitors of human CYP2C19; P33261; CYP2C19 Supersomes, luciferin-H EGE luminescence, 30 min; inhibition, % at 5 µM; 21% of 96,000 active; AID 778;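 active means CYP2C19 inhibition above a set limit at 5 µM in the primary screen, cut at about 50% in these data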;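 further: plate controls were negative control wells for no effect and 2.5 mM tranylcypromine positive control for full effect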
# Target sequence (P33261 whole entry, looked up): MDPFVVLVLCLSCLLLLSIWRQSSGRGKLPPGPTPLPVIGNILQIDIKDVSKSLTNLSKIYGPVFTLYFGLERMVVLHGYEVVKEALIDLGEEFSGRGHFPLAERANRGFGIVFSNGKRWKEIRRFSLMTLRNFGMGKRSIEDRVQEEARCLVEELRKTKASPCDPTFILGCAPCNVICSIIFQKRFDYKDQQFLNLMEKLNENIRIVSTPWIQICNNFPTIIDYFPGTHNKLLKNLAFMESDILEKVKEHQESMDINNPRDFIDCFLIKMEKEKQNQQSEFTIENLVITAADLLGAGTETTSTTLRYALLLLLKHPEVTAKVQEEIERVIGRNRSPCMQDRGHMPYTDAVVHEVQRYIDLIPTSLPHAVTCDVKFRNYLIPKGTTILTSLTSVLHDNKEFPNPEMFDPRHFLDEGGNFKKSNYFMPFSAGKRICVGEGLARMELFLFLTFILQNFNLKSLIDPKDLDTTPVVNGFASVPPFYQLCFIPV
# sEH act: increases human soluble epoxide hydrolase activity; activation, % at 2 µM; 0.04% of 91,000 active; AID 717; purified human sEH enzymatic activity, activator screen; P34913; in the data active means activation above about 37%
# CYP2C19 act: cytochrome P450 2C19 (human) activation; P33261; recombinant CYP2C19, luciferin-H EGE luminescence; active compounds read high; 0 = fully inhibited enzyme, 1 = untreated enzyme; AID 1025; 96,000 tested, under 10 active; activation factor at 5 µM;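 active means activation factor of at least 2 at 5 µM in the primary screen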;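 further: 0 = wells with 2.5 mM tranylcypromine and 1 = vehicle-only wells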
# sEH inh: soluble epoxide hydrolase (human) inhibition | recombinant human sEH enzymatic activity assay | inhibition, % at 2 µM | 0.34% of 91,000 active; in the data active means inhibition above about 80%
# CYP2C9 inh: inhibitors of human CYP2C9; inhibition, % at 5 µM; CYP2C9 Supersomes, luciferin-H conversion, luminescence; 20% of 96,000 active; P11712;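 active means blocking of liver enzyme CYP2C9 beyond about 50% at 5 µM, limit read from the data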
# * hit, by the source's call; nt = not tested or not shown. In the library only some 27% were active in any assay of this set; here they are far more common.
SMILES,CYP2C9 act,CYP2C19 inh,sEH act,CYP2C19 act,sEH inh,CYP2C9 inh
CCc1nnc(NC(=O)c2ccc(S(=O)(=O)N(CC)Cc3ccccc3)cc2)o1,0,0,-7,1,6,95*
CC(C)OC(=O)c1nnc(Cc2ccc(F)cc2)o1,1,89*,-4,0.1,8,2
COc1ccc(-n2nc(C(=O)NCc3ccco3)c3ccccc3c2=O)cc1,0.8,6,5,0.9,-2,21
O=C(CS(=O)(=O)c1c[nH]c2ccccc12)NC1CCCCC1,1.7,51*,-2,0.5,3,-66
CC1(C)C(=O)C2(CCCCC2)C(=O)OC1c1ccc(O)cc1 (centres undefined),0.4,77*,8,0.2,-4,60*
O=C(Nc1ccccc1)c1ccccc1OCC(O)CN1C(=O)c2ccccc2S1(=O)=O (centres undefined),0.2,63*,-13,0.4,13,76*
Cc1occc1C(=O)NCCCCNC(=O)c1ccoc1C,1,1,-9,1,12,3
CCOC(=O)N1CCC(NS(=O)(=O)c2cc(Br)cc3c2N(C(=O)CC)CC3)CC1,1,21,nt,0.8,nt,3
COc1cccc(C(=O)COC(=O)c2ccc(NC(=O)c3ccccc3)cc2)c1,nt,nt,-8,nt,7,nt
CCCCN(CC)CCCNC(=O)Cn1nc(Cc2cccnc2)c2ccccc2c1=O,0.9,2,-8,1,9,11
COc1cc(-c2nnc(COc3ccc4ccccc4c3)o2)cc(OC)c1OC,0.5,46,2,0.5,-2,49
CCOC(=O)c1cccc(NC(=O)C(C)N2C(=O)c3ccccc3C2=O)c1 (centres undefined),0,57*,7,0.4,-6,97*
CN(C)C(=O)c1cn(N(C)c2ncc(C(F)(F)F)cc2Cl)c(=O)c2ccccc12,0.2,53*,-10,0.5,12,80*
CCSc1nnc(NC(=O)C(C)(C(F)(F)F)C(F)(F)F)s1,0.2,-6,nt,1.1,nt,75*
COc1cc(C(=O)Nc2ccccc2-c2nnn(CC(N)=O)n2)cc(OC)c1OC,0.2,-17,2,1.2,0,78*
O=C(CSc1nc(O)cc(=O)n1-c1ccccc1)NC1CCCCC1,0.8,-5,8,1,-7,18
Cc1occc1C(=O)NCc1ccccc1F,0.5,45,9,0.5,-3,51*
c1cncc(CNc2ccc3c(c2)OCO3)c1,0.2,89*,-1,0.1,0,83*
Cc1ccc(C)c(NC(=O)CNS(=O)(=O)c2ccccc2)c1,2.1*,79*,0,0.2,5,-105
CCOC(=O)c1c(NC(=O)CSc2n[nH]c(CNc3ccccc3)n2)sc(C)c1C,nt,nt,-55,nt,56,nt
Clc1ccc(SCCCCn2cncn2)cc1,0.2,98*,-3,0,4,76*
NC(=O)Cn1nnc(-c2ccccc2NC(=O)c2cnccn2)n1,0.9,-11,13,1.1,-11,9
O=C(CSc1ncnc2nc[nH]c12)N1CCN(c2ccc(Cl)cc2)CC1,1,11,2,0.9,-2,3
O=C(Nc1ccccc1)NC1(C(=O)N2CCN(C(=O)c3ccco3)CC2)CCCCC1,0.5,19,4,0.8,-5,47
Cc1snc(S(=O)(=O)/C(C#N)=N/Nc2ccc(C(F)(F)F)cc2)c1C#N,0.1,17,-33,0.8,34,94*
SMILES,CYP2C9 act,CYP2C19 inh,sEH act,CYP2C19 act,sEH inh,CYP2C9 inh
COc1ccc(OC)c(S(=O)(=O)NCCC2=CCCCC2)c1,0.1,100*,-1,0,4,89*
CCOc1cc(CNc2ccc3cn[nH]c3c2)ccc1OC,0.3,88*,-1,0.1,-1,75*
CCN1CCN(c2nc(SC)nc3sc4c(c23)CC(C)(C)OC4)CC1,0.4,43,nt,0.6,nt,57*
CSc1nsc(SC)c1C(=O)NCCNS(=O)(=O)c1ccc(C)cc1,0.5,19,5,0.8,-8,45
COC(=O)c1cc(COc2ccc3c4c(c(=O)oc3c2)CCC4)c(C)o1,0.9,38,4,0.6,-4,9
CC1Cc2nc(SCC(=O)NCc3ccco3)n(Cc3ccccc3)c(=O)c2S1 (centres undefined),0.5,37,nt,0.6,nt,48
O=C(Nc1ccc2c(c1)nc1n2CCSC1)c1ccccc1,0.5,38,5,0.6,-4,54*
O=C(CCc1nc(-c2ccccc2F)no1)NCCN1CCN(Cc2ccccc2)CC1,0.6,24,5,0.8,-1,36
CCOC(=O)C1CSc2[nH]c(=O)sc2C1c1ccccc1 (centres undefined),0.4,81*,-1,0.2,3,62*
CC(C)CC(=O)OCc1cn(-c2ccccc2)nn1,0.9,20,4,0.8,-7,5
CCOC(=O)CCC(=O)Nc1ccccc1C(N)=O,1,-3,3,1,-2,3
Cc1c(NC(=O)C2CC(c3c(F)cccc3Cl)=NO2)c(=O)n(-c2ccccc2)n1C (centres undefined),1.1,-5,10,1.1,-6,-10
CCN(CC)C(=O)c1sc2nc(N3CCOCC3)c3c(c2c1N)CCCC3,0.5,-2,9,1,-10,52*
CCCCc1nc(NCCN2CCOCC2)c(C#N)c2c1COC(C)(C)C2,0.3,28,2,0.7,1,69*
COc1ccccc1C1(CC(=O)N2CCOCC2)CCOC(C(C)C)C1 (centres undefined),0.9,37,16,0.6,-13,10
Cc1ccccc1OCC(=O)Nc1ccccc1CO,0.8,72*,5,0.3,-4,19
O=C(Nc1nc2ccccc2n1CCOc1ccccc1)c1ccco1,0.6,58*,nt,0.4,nt,38
Cc1cc(C)nc(N(C#N)S(=O)(=O)c2ccccc2Cl)n1,nt,nt,-2,nt,5,nt
CCSC1=C(C#N)C2(CCCC2)C(C#N)=C(N)N1,0,95*,-11,0,12,95*
Nc1nnc(SCC(=O)N2CCc3ccccc32)n1-c1ccccc1,1.3,-18,2,1.2,-8,-34
Cc1ccc(C(=O)N/C(=C\c2ccco2)C(=O)NCCCn2ccnc2)cc1C,0.3,79*,nt,0.2,nt,71*
O=C(OC(C(=O)NCC1CCCO1)c1ccccc1F)c1ccco1 (centres undefined),0.9,7,-2,0.9,-1,6
CN(Cc1ccccc1)C(=O)c1cccc(N2C(=O)NC3CC2(C)Oc2ccccc23)c1 (centres undefined),0.8,21,2,0.8,0,18
COC(=O)c1ccccc1NC1CC(=O)N(c2c(C)cccc2C)C1=O (centres undefined),0.2,34,12,0.7,-13,78*
COc1ccc2oc(=N)c(-c3nnc4n3CCCCC4)cc2c1,0.9,-9,1,1.1,-1,13

# High-throughput results deposited in PubChem by several laboratories.
